hcDAF12 agonist: H. contortus DAF-12 nuclear receptor activators, primary screen, cell-based, luminescence, HEK293, lit1-tk-luc reporter; HEK293 hcDAF-12 lit1-tk-luc reporter; 0% DMSO, 100% Δ7-dafachronic acid; activation, % at 6.8 µM; 1.4% of 370,000 active;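 active means activation above the mean of all tested compounds plus 3 SD, cut at about 5.5% in these data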
DAX1 inh-1: DAX1 (NR0B1) inhibitors, primary screen, cell-based, HEK293, Gal4-DAX1, luciferase luminescence; HEK293 Gal4-DAX1 luciferase reporter; inhibition, % at 6.75 µM; 0.99% of 340,000 active;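 active means inhibition above the mean over all tested compounds plus 3 SD, cut at about 4.2% in these data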;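 further: inhibition shows as a rise in luminescence from relieved DAX1 repression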
hgDAF-12 ag: H. glycines DAF-12 receptor agonists, primary screen, cell-based, luminescence, HEK293, GAL4 fusion, UAS-luciferase; activation, % at 6.8 µM; Nuclear hormone receptor DAF-12 (Heterodera glycines), GAL4 fusion; 1.8% of 370,000 active; HEK293 GAL4-hgDAF12 UAS-luciferase reporter, agonist luminescence; normalized to butyrate control; AID 687014, 2013;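 active means activation above a cutoff set at the mean of all screened compounds plus 3 SD, cut at about 10% in these data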
DAX1 inh-2: DAX1 (NR0B1) inhibitors on StAR promoter, primary screen, cell-based, luminescence, SF-1 (NR5A1), full-length DAX-1 | AID 652010, 2013 | HEK293T StAR-luciferase reporter, SF-1/DAX-1 repression relief | inhibition, % at 6.8 µM | 1.1% of 370,000 active;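 active means inhibition above the mean over all tested compounds plus 3 SD, cut at about 3.6% in these data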;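 further: higher inhibition means more luminescence from relief of DAX-1 repression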
ssDAF-12 act: S. stercoralis DAF-12 nuclear receptor activators, primary screen, cell-based, luminescence, HEK293, GRIP1 co-expression, lit1-tk-luc. activation, % at 6.8 µM. Nuclear hormone receptor DAF-12 (Strongyloides stercoralis). AID 652126, 2013. 1% of 370,000 active. HEK293 ssDAF-12/GRIP1 lit1-tk-luc reporter; % of 3 µM dafachronic acid response;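 active means activation above the mean over all tested compounds plus 3 SD, cut at about 0.9% in these data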
hgDAF12 ag: H. glycines DAF-12 receptor agonists, confirmation, cell-based, luminescence, HEK293, GAL4-LBD fusion; shares compounds with hgDAF-12 ag; HEK293 GAL4-hgDAF12 luciferase reporter, agonist mode; percent of butyrate response; activation, % at 6.8 µM; 80% of 3,300 active; AID 743050, 2013;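 active means mean activation over triplicate wells above the hit cutoff derived from the earlier primary screen, cut at about 11% in these data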
LXR ag 2: LXR agonists, Gal4 luciferase reporter, confirmation, counter-screen for hgDAF-12 agonist project, cell-based, luminescence, HEK293, H. glycines campaign | 24 h | shares compounds with hgDAF-12 ag | 3,300 tested, under 10 active | activation, % at 6.8 µM | AID 743051, 2013;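 active means mean activation of the triplicate above a set limit carried over from the primary screen, none filed active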
Target sequence (P55055 whole entry, looked up, the tested form may be a part): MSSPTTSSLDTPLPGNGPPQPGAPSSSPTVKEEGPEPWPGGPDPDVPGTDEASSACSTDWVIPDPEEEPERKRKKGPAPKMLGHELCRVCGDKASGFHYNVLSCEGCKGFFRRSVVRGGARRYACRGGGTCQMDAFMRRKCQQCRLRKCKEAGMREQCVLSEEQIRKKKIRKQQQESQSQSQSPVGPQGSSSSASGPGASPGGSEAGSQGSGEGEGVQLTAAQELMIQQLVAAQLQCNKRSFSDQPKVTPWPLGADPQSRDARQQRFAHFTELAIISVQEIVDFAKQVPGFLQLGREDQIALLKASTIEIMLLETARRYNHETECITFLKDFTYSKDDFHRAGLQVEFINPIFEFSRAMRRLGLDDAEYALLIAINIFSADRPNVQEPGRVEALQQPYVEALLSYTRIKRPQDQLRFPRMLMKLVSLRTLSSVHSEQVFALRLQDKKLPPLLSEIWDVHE
Hits are given with their value; - = inactive; . = no result given; ! = repeats disagree. Compounds with a hit are over-represented: about 4.1% of the library has one in this group of screens.

SMILES | hcDAF12 agonist | DAX1 inh-1 | hgDAF-12 ag | DAX1 inh-2 | ssDAF-12 act | hgDAF12 ag | LXR ag 2
CC(=O)n1cc(/C=N/NC(N)=S)c2ccccc21 | - | - | - | - | - | . | .
O=C(Nc1ccc(Cl)cc1F)c1ccccc1Br | - | - | 15 | 4.4 | - | 14 | -
O=C(Nc1ccccc1O)c1ccc(Cl)cc1 | 5.8 | 4.4 | 22 | - | 1.3 | 29 | -
COCCNC(=O)/C(C#N)=C/c1cc(C)n(-c2ccc(C)cc2)c1C | 6.1 | - | 21.6 | - | - | 14.8 | -
Cc1ccc(N2C(=O)c3ccccc3C2Nc2cccnc2)nc1 (stereo unspecified) | - | - | - | - | - | . | .
C/C(CC(=O)Nc1ccc(C)c(Cl)c1)=N\NC(=O)c1ccccn1 | - | - | 14 | - | - | - | -
Fc1ccccc1-c1nc2ccccc2[nH]1 | - | 4.9 | 15.0 | - | - | 11.9 | -
O=C(NCCc1ccccc1)c1cc(-c2ccco2)on1 | 5.6 | - | 45.9 | - | - | 52.7 | -
COc1ccc(C2CC(=O)C(c3ccc(C#N)cc3)=CN2Cc2ccccc2)cc1 (stereo unspecified) | - | . | - | - | - | . | .
CN(C)c1ccc(CN(Cc2ccco2)C(=O)c2ccco2)cc1 | - | - | - | - | - | . | .
CC(=O)N(O)c1ccc(C=Cc2ccccc2)cc1 | - | . | - | - | - | . | .
Cc1ccccc1S(=O)(=O)Nc1nc2ccccc2nc1N1CCc2ccccc2C1 | - | - | 14.4 | - | - | - | -
O=C(NN1C(=O)c2ccccc2NC1c1ccco1)c1ccc(Br)cc1 (stereo unspecified) | - | - | - | - | - | . | .
Nc1ccc2cc3ccc(N)cc3nc2c1 | 32.3 | . | 27.5 | - | 1.7 | - | -
O=S1(=O)c2ccc(N3CC[C@@H](O)C3)cc2OCCCN1C1CC1 | - | . | - | - | - | . | .
CC(C)n1cc(NC(=O)c2cc(-c3ccccc3)on2)cn1 | - | - | 14.2 | - | - | 16.1 | -
O=C(CSC1CCc2ccccc21)NNC(=O)Nc1ccc(Cl)cc1 (stereo unspecified) | 6.5 | . | 16.2 | - | - | - | -
COc1cc(C(=O)NC2CCCCN(Cc3cccc(C(F)(F)F)c3)C2=O)cc(OC)c1OC (stereo unspecified) | - | . | - | - | - | . | .
Cc1cc(C)n2c(SCC(=O)NC3CCCCC3C)nnc2n1 (stereo unspecified) | - | - | - | - | - | . | .
O=C(Cc1ccc(Br)cc1)NC1CCCCC1 | - | - | - | - | - | . | .
C=CCNc1nc(-c2ccc(Cl)cc2)cs1 | - | - | 14.2 | - | - | 14.7 | -
COc1ccc(NC(=S)NC(=O)/C=C/c2ccccc2)cc1 | - | - | - | - | - | . | .
COc1ccccc1-c1noc(-c2ccccc2)n1 | - | - | 13.7 | 3.7 | - | 18.8 | -
CCC/C=N/NC(=O)c1ccc(F)cc1 | - | - | - | - | - | . | .
Cc1cccc(C)c1NC(=O)C1(C)CCC(=O)N1CCCn1ccnc1 (stereo unspecified) | - | . | - | - | - | . | .
SMILES | hcDAF12 agonist | DAX1 inh-1 | hgDAF-12 ag | DAX1 inh-2 | ssDAF-12 act | hgDAF12 ag | LXR ag 2
Cc1ccc(Cn2nnc3c2-c2cc(F)ccc2S(=O)(=O)N(C(C)(C)C)C3)cc1 | - | . | - | - | - | . | .
CC(C)(C)OC(=O)N1Cc2cc3ccccc3nc2C1 | - | - | 16 | 3.6 | - | 13 | -
CC1(C)Cc2nc3sc(C(=O)NCCO)c(N)c3cc2CO1 | - | - | - | - | - | . | .
O=C(N/N=C\c1ccc2c(c1)OCO2)c1ccco1 | - | - | 14.4 | - | - | 12.3 | -
O=C(c1ccc(-c2nc3ccccc3s2)s1)N1CCOCC1 | - | . | - | - | - | . | .
COCCCn1cnc2oc3nc4ccccc4nc3c2c1=O | - | - | 14.7 | - | - | 19.2 | -
Cc1ccc(-c2nc(-c3cccnc3)no2)cc1 | - | - | 14 | - | - | 18 | -
C[C@@H]1CN(C(=O)OC(C)(C)C)CCN1c1ccc(N2CCS(=O)(=O)CC2)c(C#N)c1 | - | . | - | - | - | . | .
O=C(CSc1nc2ccccc2nc1N1CCCCC1)N1CCN(S(=O)(=O)c2ccccc2)CC1 | - | . | - | - | - | . | .
O=C(NCC(c1ccccc1)c1ccccc1)[C@H](Cc1c[nH]c2ccccc12)NC1(C(=O)NC2CCCCC2)CCC1 | - | . | - | . | - | . | .
Cc1ccc(C(=O)NCCCc2ccccc2)c(Cl)c1 | 6.5 | 5.1 | 14.7 | - | - | 11.4 | -
Cc1ccc(Oc2ccc(NC(=O)c3ccco3)cc2)cc1 | - | - | - | - | - | . | .
COc1ccc(-n2c(C)cc(/C=C(\C#N)C(=O)NCc3ccco3)c2C)cc1 | - | - | - | - | - | . | .
COC(=O)c1ccccc1Oc1ccc(NC(=O)c2ccco2)cc1 | - | - | 13.5 | - | - | - | -
CC(C)c1ccc(CNNC(=O)c2ccccc2)cc1 | - | - | - | - | - | . | .
C#CCN(C[C@H]1[C@H](OC(=O)Nc2c(C)noc2C)[C@H](OC(=O)Nc2c(C)noc2C)CN(C(=O)OC(C)C)N1C(=O)OC(C)C)S(=O)(=O)c1ccc(C)cc1 | - | . | - | - | - | . | .
Cc1ccccc1Cn1cc(NC(=O)c2cc(-c3ccco3)on2)cn1 | - | - | 39.0 | - | - | - | -
CSCC[C@H](N)C(=O)N1CCC(C(=O)N[C@@H](C)C(=O)NCc2ccc(F)cc2)CC1 | - | - | - | - | - | . | .
S=C1NCN(CC2CC2)CN1 | - | . | - | - | - | . | .
Cc1ccc(C(=O)N/N=C/C2=Cc3ccccc3OC2C)cc1 (stereo unspecified) | - | - | - | - | - | . | .
CCOC(=O)c1sc(=NC(=O)c2cccc(Br)c2)n(C)c1C | - | - | - | - | - | . | .
Cc1ccc(-c2nc(-c3ccncc3)no2)cc1 | - | - | 15 | - | - | 15 | -
Cc1ccc2c(Cl)c(C(=O)Nc3cccnc3)sc2c1 | - | - | 20.1 | - | - | 18.0 | -
COC(=O)Nc1ccc2c(c1)N(C(=O)CCN1CCN3CCCC3C1)c1ccccc1CC2 (stereo unspecified) | - | - | 18.1! | - | - | - | -

From PubChem BioAssay
